# The source made the active and inactive calls. Unless noted, the rule behind the calls is not given here.
# Experiments:
# [1] = compounds binding Alexa647 anti-His antibody – biochemical, small-molecule microarray, 635 nm fluorescence, artefact control for SMM control protein annotation, primary screen (AID 1128); settings: higher = more signal;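 note: score merges feature fluorescence with signal-to-noise for each printed compound spot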
# [2] = test system: Human papillomavirus type 1a E7 protein (residues 1-88); experiment: HPV1a E7 small-molecule binders, primary screen, biochemical, small-molecule microarray, residues 1-88, 635 nm (AID 1129); settings: small-molecule microarray binding, fluorescence 635 nm; higher = more signal
# [3] = target: Focal adhesion kinase 1 (Homo sapiens) (UniProt Q05397); experiment: PTK2 protein binding on printed compound slides – biochemical, small-molecule microarray, 635/667 nm fluorescence, BSA, DTT, primary screen (AID 1130); settings: 635 nm fluorescence, higher = more signal;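 note: composite of spot emission at 667 nm and signal to noise over triplicate slides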
# [4] = test system: Fibrinogen (Alexa647-labelled); experiment: Alexa647-fibrinogen binding to printed small molecules – biochemical, small-molecule microarray, 635/667 nm fluorescence, artefact control for SMM control-protein annotation, profiling panel (AID 1131); settings: fibrinogen-A647 binding fluorescence, higher = more signal;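 note: z-score merges 667 nm fluorescence with per-spot signal-to-noise over triplicate slides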
# [5] = target: Follistatin (Homo sapiens) (UniProt P19883); experiment: FST protein binding to printed compounds – biochemical, small-molecule microarray, 635/667 nm fluorescence, primary screen (AID 1132); settings: 635 nm fluorescence, higher = more signal
# [6] = target: Fibroblast growth factor 2 (Homo sapiens) (UniProt P09038); experiment: basic fibroblast growth factor binding to printed compounds – biochemical, small-molecule microarray, 635/667 nm fluorescence, primary screen (AID 1133); settings: FGF2, fluorescence 635/667, higher = more signal
# [7] = JC-1 mitochondrial potential readout, lung cancer cells – cell-based, A549, JC-1 fluorescence, basal, 24 h, 100 nL, profiling panel (AID 1138); settings: higher = more signal;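 note: A549 lung adenocarcinoma cells under basal conditions with no added stimulus; test concentration not given here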
# [8] = test system: Lefty1; experiment: Lefty1 protein binding to printed compounds – biochemical, small-molecule microarray, 635/667 nm fluorescence, primary screen (AID 1139); settings: fluorescence 635/667, higher = more signal
# [9] = test system: wheat germ agglutinin (Triticum aestivum), Alexa647-labelled; experiment: Alexa647-WGA lectin binding to printed small molecules – biochemical, small-molecule microarray, 635/667 nm fluorescence, artefact control for SMM control-protein annotation, profiling panel (AID 1140); settings: WGA-A647 binding, 635 nm fluorescence, higher = more signal;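 note: score merges 667 nm feature emission with signal to noise over triplicate slides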
# [10] = target: Luciferin 4-monooxygenase (Photinus pyralis) (UniProt P08659); experiment: inhibition of purified Photinus pyralis luciferase – biochemical, luminescence, purified enzyme, 2006 set, primary screen (AID 1141); settings: purified firefly luciferase, SteadyGlo luminescence, 30 min; higher = more signal, called active from +8 up or from −8 down;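 note: cell-free assay with purified firefly luciferase at 100 ng per well in PBS; test concentration not given here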
# [11] = test system: Wnt5a (protein binding on small-molecule microarray); experiment: small molecules binding Wnt5a protein – biophysical, small-molecule microarray, 635/667 nm fluorescence, primary screen (AID 1142); settings: 635 nm fluorescence, higher = more signal;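 note: fluorescence read at 667 nm with signal to noise per printed feature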
# [12] = ATP-based viability of Huh7 replicon cells – cell-based, CellTiter-Glo luminescence, basal, 48 h, cytotoxicity control for HCV replication inhibitor project, primary screen (AID 1143); settings: higher = more signal, called active from +8 up or from −8 down;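 note: Huh7 hepatoma cells carrying a hepatitis C replication reporter with no stimulus; test concentration not given here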
# [13] = Pseudomonas biofilm growth suppression – PAO1 strain, BacTiter-Glo luminescence, LB-PBS, primary screen (AID 1144); settings: P. aeruginosa PAO1 biofilm, 12 h, higher = more signal
# [14] = basal CRE-LacZ reporter activity in PC12 – cell-based, unstimulated, primary screen (AID 1145); settings: no forskolin, luminescence, 4.5 h, higher = more signal, called active from +8 up or from −8 down
# [15] = forskolin-driven CRE-LacZ activity in PC12 – cell-based, CRE-LacZ reporter, forskolin-stimulated, primary screen (AID 1146); settings: luminescence, 4.5 h, higher = more signal, called active from +8 up or from −8 down;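 note: PC12 cells with 6xCRE LacZ reporter stimulated by forskolin 10 µM; beta-galactosidase reporter signal reflecting CREB driven transcription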
# [16] = target: Streptavidin (Streptomyces avidinii) (UniProt P22629); experiment: compounds binding control protein streptavidin – biophysical, small-molecule microarray, 635/667 nm fluorescence, artefact control for SMM compound annotation, primary screen (AID 1147); settings: higher = more signal;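 note: signal reflects streptavidin binding to arrayed compounds as a control protein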
# [17] = probe aInhba binding on compound microarray – biochemical, small-molecule microarray, 635/667 nm fluorescence, primary screen (AID 1148); settings: higher = more signal;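 note: score merges 667nm spot fluorescence with signal-to-noise for antibody binding to printed compounds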
# [18] = target: Torsin-1A (Homo sapiens) (UniProt O14656); experiment: TOR1A wild-type binding on microarray – cell lysate, small-molecule microarray, lysate, 635/667 nm, primary screen (AID 1149); settings: COS7 hTOR1A-WT lysate, 635 nm fluorescence, higher = more signal
# [19] = target: Torsin-1A (Homo sapiens) (UniProt O14656); experiment: torsin A mutant lysate binding on microarrays – cell lysate, small-molecule microarray, COS7 lysate, 635/667 nm fluorescence, primary screen (AID 1150); settings: COS7 hTOR1A mutant lysate, 635 nm fluorescence, higher = more signal;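 note: score pools 667 nm emission and signal to noise measuring lysate protein binding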
# [20] = test system: Sonic hedgehog protein (Shh); experiment: Sonic hedgehog microarray binding compounds – biochemical, small-molecule microarray, 635/667 nm fluorescence, primary screen (AID 1151); settings: 635 nm fluorescence, higher = more signal;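 note: Shh protein binding to compounds spotted on small-molecule microarray slides; score combines spot fluorescence intensity with signal-to-noise across triplicate slides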
# Streptavidin (Streptomyces avidinii), sequence (P22629 whole entry, looked up): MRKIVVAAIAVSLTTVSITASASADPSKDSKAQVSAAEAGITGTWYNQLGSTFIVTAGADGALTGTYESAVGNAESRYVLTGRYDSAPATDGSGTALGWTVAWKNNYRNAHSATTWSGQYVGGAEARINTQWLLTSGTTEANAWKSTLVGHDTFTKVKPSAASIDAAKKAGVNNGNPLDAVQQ
# Follistatin (Homo sapiens), sequence (P19883 whole entry, looked up): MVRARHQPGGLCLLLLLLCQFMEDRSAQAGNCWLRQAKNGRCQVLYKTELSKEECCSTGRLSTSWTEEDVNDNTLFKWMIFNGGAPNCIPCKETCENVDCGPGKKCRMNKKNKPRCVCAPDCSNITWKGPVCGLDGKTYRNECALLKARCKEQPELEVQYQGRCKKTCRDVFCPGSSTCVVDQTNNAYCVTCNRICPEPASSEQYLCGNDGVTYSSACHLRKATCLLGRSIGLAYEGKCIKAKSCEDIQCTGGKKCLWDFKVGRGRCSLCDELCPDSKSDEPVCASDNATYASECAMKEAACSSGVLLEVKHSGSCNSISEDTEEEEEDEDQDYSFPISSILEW
# Focal adhesion kinase 1 (Homo sapiens), sequence (Q05397 whole entry, looked up): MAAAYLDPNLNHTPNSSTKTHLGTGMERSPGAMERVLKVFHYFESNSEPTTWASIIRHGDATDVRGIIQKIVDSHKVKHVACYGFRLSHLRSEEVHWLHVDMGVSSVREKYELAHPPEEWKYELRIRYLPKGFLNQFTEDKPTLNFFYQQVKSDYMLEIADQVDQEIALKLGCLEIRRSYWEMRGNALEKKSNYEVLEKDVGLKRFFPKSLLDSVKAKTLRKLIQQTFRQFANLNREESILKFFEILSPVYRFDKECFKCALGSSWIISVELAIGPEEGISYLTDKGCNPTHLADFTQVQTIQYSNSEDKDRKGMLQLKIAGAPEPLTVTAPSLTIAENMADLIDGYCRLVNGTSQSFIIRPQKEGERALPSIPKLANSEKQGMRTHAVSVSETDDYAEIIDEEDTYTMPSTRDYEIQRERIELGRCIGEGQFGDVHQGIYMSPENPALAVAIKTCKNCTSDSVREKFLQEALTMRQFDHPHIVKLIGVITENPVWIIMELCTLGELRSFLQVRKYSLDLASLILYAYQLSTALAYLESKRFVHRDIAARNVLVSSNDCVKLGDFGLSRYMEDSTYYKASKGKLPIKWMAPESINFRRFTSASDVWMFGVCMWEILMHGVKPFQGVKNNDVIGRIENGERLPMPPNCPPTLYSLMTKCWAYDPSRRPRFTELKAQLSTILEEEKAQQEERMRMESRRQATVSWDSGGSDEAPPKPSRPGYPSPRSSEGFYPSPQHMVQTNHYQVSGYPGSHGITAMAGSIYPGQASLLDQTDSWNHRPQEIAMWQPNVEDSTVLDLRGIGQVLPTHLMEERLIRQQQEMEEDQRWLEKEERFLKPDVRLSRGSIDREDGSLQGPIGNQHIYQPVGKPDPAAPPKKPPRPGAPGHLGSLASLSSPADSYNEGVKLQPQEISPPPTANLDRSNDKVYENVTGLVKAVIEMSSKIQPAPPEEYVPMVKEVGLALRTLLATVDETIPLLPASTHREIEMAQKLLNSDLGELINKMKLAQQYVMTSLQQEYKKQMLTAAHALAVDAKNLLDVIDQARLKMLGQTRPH
# Luciferin 4-monooxygenase (Photinus pyralis), sequence (P08659 whole entry, looked up): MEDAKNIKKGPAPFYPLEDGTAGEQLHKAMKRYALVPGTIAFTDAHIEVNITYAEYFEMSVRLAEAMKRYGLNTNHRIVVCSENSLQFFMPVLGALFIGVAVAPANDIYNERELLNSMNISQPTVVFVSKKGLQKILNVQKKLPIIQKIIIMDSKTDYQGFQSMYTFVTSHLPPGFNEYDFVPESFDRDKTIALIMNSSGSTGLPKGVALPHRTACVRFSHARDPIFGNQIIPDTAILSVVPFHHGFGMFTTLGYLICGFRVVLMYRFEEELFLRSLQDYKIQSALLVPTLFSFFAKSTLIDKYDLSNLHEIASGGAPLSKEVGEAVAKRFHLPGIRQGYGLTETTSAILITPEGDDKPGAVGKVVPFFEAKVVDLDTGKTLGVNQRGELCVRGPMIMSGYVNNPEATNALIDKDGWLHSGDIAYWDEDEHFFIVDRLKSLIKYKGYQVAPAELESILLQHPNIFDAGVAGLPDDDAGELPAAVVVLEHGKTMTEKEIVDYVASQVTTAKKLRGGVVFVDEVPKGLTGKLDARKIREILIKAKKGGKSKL
# Torsin-1A (Homo sapiens), sequence (O14656 whole entry, looked up): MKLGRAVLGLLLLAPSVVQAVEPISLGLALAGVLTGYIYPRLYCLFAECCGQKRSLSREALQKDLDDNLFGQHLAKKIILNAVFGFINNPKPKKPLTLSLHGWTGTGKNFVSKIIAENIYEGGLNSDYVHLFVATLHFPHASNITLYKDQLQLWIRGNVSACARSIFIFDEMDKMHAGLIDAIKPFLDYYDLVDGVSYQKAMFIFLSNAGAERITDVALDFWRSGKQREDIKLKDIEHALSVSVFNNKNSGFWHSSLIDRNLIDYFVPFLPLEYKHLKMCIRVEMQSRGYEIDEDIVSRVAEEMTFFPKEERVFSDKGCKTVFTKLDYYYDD
# Fibroblast growth factor 2 (Homo sapiens), sequence (P09038 whole entry, looked up): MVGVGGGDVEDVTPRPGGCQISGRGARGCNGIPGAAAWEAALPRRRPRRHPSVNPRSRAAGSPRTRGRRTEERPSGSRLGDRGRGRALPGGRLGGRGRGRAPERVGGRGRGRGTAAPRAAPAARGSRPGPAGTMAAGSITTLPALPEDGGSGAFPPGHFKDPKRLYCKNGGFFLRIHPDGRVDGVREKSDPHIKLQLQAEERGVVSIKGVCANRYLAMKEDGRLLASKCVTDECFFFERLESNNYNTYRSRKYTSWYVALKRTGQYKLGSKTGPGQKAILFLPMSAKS
SMILES,composite z-score [1],composite z-score [2],composite z-score [3],composite z-score [4],composite z-score [5],composite z-score [6],z-score [7],composite z-score [8],composite z-score [9],z-score [10],composite z-score [11],z-score [12],z-score [13],z-score [14],z-score [15],composite z-score [16],composite z-score [17],composite z-score [18],composite z-score [19],composite z-score [20]
CN1C(=O)C2C(C1=O)C1C=C(c3ccc(CO)cc3)C2C(c2cccs2)N1Cc1cccc(OC(F)(F)F)c1 (stereo not given),1.87,1.25,0.726,1.02,0.942,0.384,0.38,0.733,0.661,0.117 (inactive),0.314,-3.4 (inactive),-0.656 (inactive),-0.336 (inactive),-1.55 (inactive),0.474,0.0689,1.13,-0.0742,0.834
C=CCN1C(=O)[C@@]2(O[C@@H](CCO)[C@H]([Si](C)(C)c3ccc(OC)cc3)[C@H]2C)c2cc(N3C(=O)c4ccccc4Oc4ccccc43)ccc21,0.939,0.551,0.17,0.485,0.144,0.675,0.00401,0.24,0.615,-1.49 (inactive),0.485,-7.93 (inactive),-1.4 (inactive),18.4 (active),-3.87 (inactive),0.031,-0.102,-0.331,-0.0355,0.23
C=CCN1C(=O)[C@]2(CC=C)N=C(c3ccc(OCCCO)cc3)O[C@@H]2c2ccccc21,3.19,1.16,0.496,0.297,1.39,1.56,-0.998,0.768,1.14,-3.31 (inactive),0.731,-4.15 (inactive),0.312 (inactive),0.796 (inactive),-0.953 (inactive),0.842,0.296,0.265,0.538,1.65
CCOc1cc(C(O)C2C=CC3C(=O)N(C)C(=O)C3N2N2CCCCC2)ccc1O (stereo not given),1,-0.158,0.125,0.498,0.746,0.1,-0.634,0.192,0.335,-0.906 (inactive),0.194,0.862 (inactive),-0.401 (inactive),0.433 (inactive),-0.499 (inactive),0.3,-0.137,0.28,0.221,0.0937
C=C(CCCC)/C(=C/C[C@@H](OC(=O)c1ccncc1)c1cccc(OCCO)c1)c1cnc2ccccc2c1,0.65,0.539,0.0663,0.832,1.5,1.74,1.14,1.6,0.871,-1.63 (inactive),1.25,-3.08 (inactive),-0.772 (inactive),3.22 (inactive),0.644 (inactive),1.49,0.194,1.22,0.0816,2.09
COCCOC(=O)N1C(=O)[C@@]2(c3cc(C#Cc4ccc(OC)cc4)ccc31)[C@H](C(=O)N1CCN(c3ncccn3)CC1)[C@H]1C(=O)O[C@H](c3ccccc3)[C@H](c3ccccc3)N1[C@@H]2c1ccccc1OCCO,2.03,1.14,0.364,-0.118,0.579,0.238,-0.94,0.305,0.701,0.223 (inactive),-0.0175,-0.651 (inactive),-1.1 (inactive),-0.467 (inactive),-0.638 (inactive),0.103,-0.215,0.236,0.0863,1.01
COC(=O)[C@@]1(Cc2ccc(F)cc2)[C@H]2c3cc(C(=O)N4CCCC4)n(CCF)c3C[C@H]2CN1C(=O)c1ccccc1,2.82,1.2,1.67,0.642,0.088,-0.299,0.0101,-0.427,1.4,0.125 (inactive),1.5,-2.28 (inactive),-0.603 (inactive),0.952 (inactive),1.33 (inactive),1.99,1.66,0.103,1.07,-0.462
COc1ccc([Si](C)(C)[C@@H]2[C@@H](CC(=O)N3CCC[C@H]3CO)O[C@]3(C(=O)N(Cc4ccc(N5C(=O)c6cccc7cccc5c67)cc4)c4ccccc43)[C@H]2C)cc1,1.96,1.2,0.566,0.759,1.1,1.54,-0.438,1.2,0.719,0.508 (inactive),0.761,-4.78 (inactive),-0.489 (inactive),0.995 (inactive),-0.0202 (inactive),0.0541,0.0184,0.344,0.72,2.06
CN(C)CCCNC(=O)[C@@H]1c2ccccc2C(=O)N(Cc2ccc(OC(F)(F)F)cc2)[C@H]1c1ccc(CO)cc1,0.21,0.701,0.0807,0.18,1.18,-0.22,0.311,0.9,-0.374,1.15 (inactive),0.0246,-1.35 (inactive),-1.42 (inactive),-0.114 (inactive),0.77 (inactive),0.121,-0.128,-0.116,0.151,2.18
C=CCOC(=O)[C@@H]1[C@H]2C(=O)O[C@H](c3ccccc3)[C@H](c3ccccc3)N2[C@H](c2ccc(OCCOC(=O)[C@H]3C[C@H]4C(=O)N[C@@H](CC(C)C)C(=O)N4[C@H]3c3ccc(O)cc3)cc2)[C@@]12C(=O)Nc1ccc(I)cc12,2.17,1.19,0.538,0.623,1.5,1.87,-0.176,1.52,0.747,-0.646 (inactive),0.504,-0.141 (inactive),0.0488 (inactive),0.277 (inactive),-1.14 (inactive),0.324,-0.102,1.33,1.33,1.97

# Reference: PubChem BioAssay
